The values below come from PubChem BioAssay.

Activity calls are given as the source filed them.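 The calls were made as follows, unless noted: active = visually confirmed hit in the image check and inhibition above 20%; inconclusive = visually confirmed hit but inhibition not above 20%; inactive = no visual hit in the image check.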

Usually inhibition stands for the relative decrease from the control value, in per cent.

Experiment [1] can be described thus: inhibitors of TNFa-induced NFkB p65 translocation, primary screen, imaging, HUVEC, MLSMR starter and 10KST1 sets (AID 438;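 active = inhibition above 20% together with a positive visual image hit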;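 also: compound added about 3h40 before a 20 min TNFalpha stimulation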;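 as to inhibition: signal is the nuclear over cytoplasmic p65 intensity ratio per well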). The settings on record: HUVEC TNFa-induced p65 nuclear translocation; cell count: measured here: nuclei count (cytotoxicity indicator), at 2.08 µM; inhibition: at 2 µM, stronger effect = higher value, 0% TNFa-plus-vehicle, 100% no-TNFa wells.
Experiment [2] in a line: inhibitors of mutant huntingtin aggregation, primary screen, imaging, exon1htt(103Q)mCFP cells, high-content imaging (AID 483;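 active = visual image review flags a hit and inhibition of aggregation exceeds 20%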;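 also: compound exposure lasted 3 days before fixation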;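 as to nuclei count: percent of the per-plate median nuclei count of sample wells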). The following applies: exon1htt(103Q)mCFP cell line, aggregate imaging, at 2 µM; inhibition of aggregation: stronger effect = higher value; nuclei count: measured here: cell count, toxicity.
Experiment [3] is described as follows: inhibitors of E-selectin induction by TNFa, primary screen, imaging, HUVEC, immunofluorescence, MLSMR starter and 10KST1 sets (AID 487).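 As to inhibition: signal is fraction of cell area covered by stained E-selectin grains.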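 As to nuclei count: 100% = median nuclei count of all wells on the same plate.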 The following applies: HUVEC TNFalpha-induced E-selectin immunofluorescence imaging, at 2 µM; inhibition: stronger effect = higher value; nuclei count: measured here: cell number, toxicity.
The target in experiment [4] is Voltage-gated potassium channel subunit beta-2 (Rattus norvegicus) (UniProt P62483). Briefly: KvBeta enzyme negative modulators, primary screen, biochemical, NADPH fluorescence (AID 622;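 active = fluorescence slope higher than the sample average by over 3 SD, cut at about -0.22 in these data, passing the limit was not always enough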;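 also: slope of raw intensity against log time taken from 70 to 1610 s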). The following applies: recombinant KvBeta, 4-cyanobenzaldehyde reduction, at 10 µM, stronger effect = higher value.
Chain of Voltage-gated potassium channel subunit beta-2 (Rattus norvegicus) (P62483 whole entry, looked up): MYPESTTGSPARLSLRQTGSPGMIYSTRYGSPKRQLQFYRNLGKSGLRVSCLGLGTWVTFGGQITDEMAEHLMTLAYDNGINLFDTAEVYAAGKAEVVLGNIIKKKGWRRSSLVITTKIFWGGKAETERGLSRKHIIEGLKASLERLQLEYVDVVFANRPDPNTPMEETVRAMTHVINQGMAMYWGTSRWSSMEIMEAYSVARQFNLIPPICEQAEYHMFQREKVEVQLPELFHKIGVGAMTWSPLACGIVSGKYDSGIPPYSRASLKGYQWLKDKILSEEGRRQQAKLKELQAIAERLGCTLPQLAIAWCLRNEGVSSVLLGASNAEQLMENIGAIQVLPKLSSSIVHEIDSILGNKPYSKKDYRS
For experiment [5] the target is unchanged. Briefly: KvBeta positive modulators, primary screen, biochemical, NADPH fluorescence (AID 623;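 active = NADPH fluorescence slope more negative than the mean of all samples by about 3 SD, 99.7% confidence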;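 also: fluorescence intensity change per second fitted from 20 to 320 s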). The following applies: Recombinant KvBeta, NADPH fluorescence decrease slope, 10 min; at 10 µM; stronger effect = lower value.
Experiment [6] concerns the target Alpha-2C adrenergic receptor (Homo sapiens) (UniProt P18825). Briefly: modulators of alpha2C/GIRK thallium flux, primary screen, cell-based, HEK293 alpha2C/GIRK1/2 (AID 624;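 active = fluorescence slope after compound addition differing from the mean of all screened samples at 99.7% confidence, in either direction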;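 also: slope of fluorescence ratio to pre-addition baseline per second over 15 to 24 s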). The following applies: thallium flux BTC fluorescence, at 10 µM, actives lie on both sides.
The nature of experiment [7]: inhibitors of Sendai virus-induced IRF3 signaling, primary screen, TLR/RLR signaling modifier project, cell-based, Sendai virus stimulus, luciferase, 10K MLSCN set (AID 602276;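 active = inhibition at or above 50% at 10 µM; inactive = inhibition below 50%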;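 also: firefly luciferase from ISG56 promoter only with Renilla not read in this screen; 0% = Sendai virus plus DMSO and 100% = medium plus DMSO without virus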). The settings on record: HEK293 RL24 IRF3 luciferase reporter, at 10 µM, stronger effect = higher value. (In general: Reporter assays use an easily measured gene product as a stand-in for the process of interest.)

Experiment [8] can be described thus: inhibitors of poly I:C-induced TLR3 signaling, primary screen, cell-based, poly I:C stimulus, luciferase, 10K MLSCN set (AID 602277;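 active = inhibition of the reporter signal at or above 50%; inactive = inhibition below 50%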). The settings on record: HEK293-TLR3 RL24 IRF3 luciferase reporter, at 10 µM, stronger effect = higher value.

Chain of Alpha-2C adrenergic receptor (Homo sapiens) (P18825 whole entry, looked up): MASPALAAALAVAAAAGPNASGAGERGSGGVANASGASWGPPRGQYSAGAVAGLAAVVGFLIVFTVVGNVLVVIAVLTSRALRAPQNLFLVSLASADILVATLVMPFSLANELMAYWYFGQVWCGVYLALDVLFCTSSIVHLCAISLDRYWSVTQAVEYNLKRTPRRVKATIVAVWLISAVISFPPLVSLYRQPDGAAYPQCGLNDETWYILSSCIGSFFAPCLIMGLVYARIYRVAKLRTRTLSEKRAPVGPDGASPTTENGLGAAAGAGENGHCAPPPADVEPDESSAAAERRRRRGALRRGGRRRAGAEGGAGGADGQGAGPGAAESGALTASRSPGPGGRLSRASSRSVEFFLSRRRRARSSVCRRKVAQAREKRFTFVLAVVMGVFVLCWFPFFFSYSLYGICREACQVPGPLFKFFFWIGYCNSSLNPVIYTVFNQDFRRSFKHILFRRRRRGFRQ

As to `N#Cc1c(N)c(C(=O)c2ccccc2)n2c1CCCC2`, the cell count in experiment [1] came out at 270. The inhibition in experiment [1] is -3.7% (inactive); in experiment [3], -11.6% (inactive); in experiment [7], -3.25% (inactive); in experiment [8], 14.6% (inactive). In experiment [2], the inhibition of aggregation was -10.6% (inactive). Besides, the nuclei count in experiment [2] came out at 86.4%; in experiment [3], 96.6%. In experiment [4], the fluorescence slope was -0.46 (inactive). Also, the NADPH fluorescence slope in experiment [5] was -1.7e-05 (inactive). The slope in experiment [6] is 0.006 (inactive).
As to `O=C1CC(N2CCN(c3cccc(C(F)(F)F)c3)CC2)C(=O)N1c1ccccc1` (stereo not drawn), the cell count in experiment [1] is 622. Further, the inhibition in experiment [1] was -1.5% (inactive); in experiment [3], 64.7% (active); in experiment [7], 7.76% (inactive); in experiment [8], 27.1% (inactive). The inhibition of aggregation in experiment [2] is -3.8% (inactive). Also, the nuclei count in experiment [2] stood at 117%; in experiment [3], 75.3%. The fluorescence slope in experiment [4] is -0.473 (inactive). Moreover, in experiment [5], the NADPH fluorescence slope was -1.5e-05 (inactive). Besides, the slope in experiment [6] was 0.00274 (inactive).
Turning to `O=C(CCN1C(=O)c2ccccc2C1=O)NCCN1CCOCC1`, the cell count in experiment [1] is 377. Further, the inhibition in experiment [1] was -10.6% (inactive); in experiment [3], -6% (inactive); in experiment [7], -7.29% (inactive); in experiment [8] it was 20.7% (inactive). In experiment [2], the inhibition of aggregation is 10.7% (inactive). Further, the nuclei count is 96.7% in experiment [2] and 97% in experiment [3]. In experiment [4], the fluorescence slope is -0.452 (inactive). Further, in experiment [5], the NADPH fluorescence slope is 2.7e-05 (inactive). Also, the slope in experiment [6] is 0.00342 (inactive).
`O=C(Nc1nc(-c2ccncc2)cs1)C1COc2ccccc2O1` (stereo not drawn): the cell count in experiment [1] came out at 646. Moreover, the inhibition was -4.9% (inactive) in experiment [1], -28.4% (inactive) in experiment [3], -5.76% (inactive) in experiment [7] and -29.4% (inactive) in experiment [8]. For the same compound, the inhibition of aggregation in experiment [2] was -3.1% (inactive). Moreover, the nuclei count stood at 118% in experiment [2] and 119% in experiment [3]. Also, the fluorescence slope in experiment [4] is -0.608 (inactive). Moreover, the NADPH fluorescence slope in experiment [5] is -3.7e-05 (inactive). Further, in experiment [6], the slope was 0.00702 (inactive).
Consider `COc1ccc(C(NC(=O)C(C)(C)C)NC(=O)C(C)(C)C)cc1`, for which, in experiment [1], the cell count amounted to 364. The inhibition in experiment [1] is 3% (inactive); in experiment [3], -52.8% (inactive); in experiment [7], 4.79% (inactive); in experiment [8] it was 9.47% (inactive). The inhibition of aggregation in experiment [2] is 0.4% (inactive). In addition, the nuclei count in experiment [2] stood at 106%; in experiment [3] it was 102%. Also, in experiment [4], the fluorescence slope was -0.618 (inactive). In addition, the NADPH fluorescence slope in experiment [5] is -1e-05 (inactive). Moreover, the slope in experiment [6] was 0.00914 (inactive).
As to `CN(CC(=O)Nc1ccc2c(c1)OCCO2)S(=O)(=O)c1ccc(Br)s1`, the cell count in experiment [1] is 315. The inhibition is -1.9% (inactive) in experiment [1], -21% (inactive) in experiment [3], -3.5% (inactive) in experiment [7] and 10.4% (inactive) in experiment [8]. The inhibition of aggregation in experiment [2] was -7.8% (inactive). For the same compound, the nuclei count in experiment [2] was 100%; in experiment [3], 98.5%. In experiment [4], the fluorescence slope is -0.403 (inactive). The NADPH fluorescence slope in experiment [5] was -4.9e-05 (inactive). The slope in experiment [6] was 0.00399 (inactive).
For the compound `Cc1nc2ccc(S(=O)(=O)NC(C(=O)NCc3cccs3)C(C)C)cc2s1` (stereo not drawn), the cell count in experiment [1] was determined as 332. The inhibition in experiment [1] is -8.3% (inactive); in experiment [3], -28.8% (inactive); in experiment [7], -5.51% (inactive); in experiment [8] it was 14.4% (inactive). Also, in experiment [2], the inhibition of aggregation is 24.4% (inactive). Also, the nuclei count in experiment [2] amounted to 88.7%; in experiment [3], 106%. Further, the fluorescence slope in experiment [4] is -0.612 (inactive). For the same compound, in experiment [5], the NADPH fluorescence slope was -5.2e-05 (inactive). Moreover, in experiment [6], the slope was 0.00687 (inactive).
For `O=C(CSc1nnc(-c2ccco2)n1-c1ccccc1)N1CCN(C(=O)c2ccco2)CC1`, the cell count in experiment [1] was 537. In addition, the inhibition in experiment [1] is -7.8% (inactive); in experiment [3], 0.8% (inactive); in experiment [7], 11.5% (inactive); in experiment [8], 31.2% (inactive). Moreover, the inhibition of aggregation in experiment [2] was 27.8% (active). For the same compound, the nuclei count stood at 59.4% in experiment [2] and 116% in experiment [3]. In experiment [4], the fluorescence slope is -0.474 (inactive). Further, in experiment [5], the NADPH fluorescence slope was -1.7e-05 (inactive). The slope in experiment [6] was 0.00672 (inactive).
As for `O=S(=O)(NC1CCCCC1NS(=O)(=O)c1ccc(F)cc1)c1ccc(F)cc1` (stereo not drawn), in experiment [1], the cell count stood at 334. In addition, the inhibition in experiment [1] was 5.3% (inactive); in experiment [3] it was 5.1% (inactive); in experiment [7], 21.4% (inactive); in experiment [8], 26.6% (inactive). For the same compound, in experiment [2], the inhibition of aggregation was -1.8% (inactive). The figures for the nuclei count in experiment [2] and in experiment [3] were 101% and 112%, respectively. Moreover, in experiment [4], the fluorescence slope is -0.503 (inactive). The NADPH fluorescence slope in experiment [5] was -3.7e-06 (inactive). Further, the slope in experiment [6] is 0.00507 (inactive).
In the case of `CCCc1cc(=O)[nH]c(/N=C(\N)Nc2ccccc2)n1`, the cell count in experiment [1] amounted to 826. Moreover, the inhibition in experiment [1] is 3.6% (inactive); in experiment [3] it was -95.3% (inactive); in experiment [7], 12.3% (inactive); in experiment [8], 16.6% (inactive). Further, the inhibition of aggregation in experiment [2] is -12.7% (inactive). Besides, the nuclei count in experiment [2] was 94.3%; in experiment [3], 138%. The fluorescence slope in experiment [4] is -0.431 (inactive). Moreover, the NADPH fluorescence slope in experiment [5] was -2.5e-05 (inactive). For the same compound, in experiment [6], the slope was 0.0048 (inactive).
As to `CCOC(=O)CN1C(=O)C(=O)c2cccc(C)c21`, the cell count in experiment [1] was found to be 651. Moreover, the inhibition was -4.4% (inactive) in experiment [1], -62.9% (inactive) in experiment [3], 15.4% (inactive) in experiment [7] and 34.9% (inactive) in experiment [8]. For the same compound, the inhibition of aggregation in experiment [2] is -8.1% (inactive). Also, the nuclei count in experiment [2] and in experiment [3] was 119% each time. Further, the fluorescence slope in experiment [4] was -0.601 (inactive). The NADPH fluorescence slope in experiment [5] was -4.5e-05 (inactive). Moreover, the slope in experiment [6] was 0.00699 (inactive).
In the case of `COc1cccc(NC(=O)N2CCN(C(=O)C(Cc3ccc(OC)c(OC)c3)NC(C)=O)CC2)c1` (stereo not drawn), the cell count in experiment [1] was 364. The inhibition in experiment [1] is -0.5% (inactive); in experiment [3] it was -47.6% (inactive); in experiment [7], 12.1% (inactive); in experiment [8], 22.8% (inactive). Besides, the inhibition of aggregation in experiment [2] was -4% (inactive). Moreover, the nuclei count was 107% in experiment [2] and 99.9% in experiment [3]. For the same compound, in experiment [4], the fluorescence slope is -0.355 (inactive). The NADPH fluorescence slope in experiment [5] is -3.6e-05 (inactive). In addition, the slope in experiment [6] is 0.00701 (inactive).
Take `CC1CCCCN1C(=O)Cn1nnc(-c2cccnc2)n1` (stereo not drawn): in experiment [1], the cell count stood at 493. For the same compound, the inhibition was 8% (inactive) in experiment [1], -23.4% (inactive) in experiment [3], 9.95% (inactive) in experiment [7] and 16.3% (inactive) in experiment [8]. Besides, the inhibition of aggregation in experiment [2] is -12% (inactive). Also, the nuclei count was found to be 93.1% in experiment [2] and 95.3% in experiment [3]. Further, the fluorescence slope in experiment [4] is -0.485 (inactive). Besides, the NADPH fluorescence slope in experiment [5] was -4.8e-05 (inactive). Further, the slope in experiment [6] is 0.00445 (inactive).
